Results on 17 compounds are retold here after the supplement of paper PMC13094657.

± gives the standard deviation of the averaged measurements.

Assay [1] concerns MDA-MB-231. Kind of assay: cell viability relative to vehicle unstimulated control (fraction); higher = more viable cells. The conditions noted are these: pre-treatment time: 18 h then 24 h IFNg/TNF.
Assay [2] has as its system MDA-MB-231. Kind of assay: kynurenine production, fold change vs DMSO IFNg/TNF control; higher = more kynurenine produced (less inhibition). The following applies: pre-treatment time: 18 h then 24 h IFNg/TNF. The gist of the method: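 In 96-well plates, MDA-MB-231 cells (7 × 10^4/well) were given 24 h to settle, pre-treated for 18 h with each natural product in 0.1% DMSO, and stimulated for 24 h with IFNγ (1 U/ml) and TNF (6.25 ng/ml) at 37°C. Supernatants were processed with trichloroacetic acid and p-dimethylaminobenzaldehyde and read at 492 nm against 0–100 μM standards. In the first screening round, kynurenine production, as fold change over same-plate cytokine-stimulated vehicle wells, was averaged over duplicate plates.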
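For cell viability relative to vehicle unstimulated control in this document: viability of the cells left after supernatant collection, read with Deep Blue dye added for 4 h, as absorbance at 570 nm minus 600 nm.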

Consider `C[C@H](CC[C@@H](O)C(C)(C)O)[C@H]1CC[C@@]2(C)[C@@H]3CC=C4[C@@H](CC[C@H](O)C4(C)C)[C@]3(C)[C@H](O)C[C@]12C` [Mogrol] (compound dose: 10 uM), for which the cell viability in the assay on MDA-MB-231 [1] came out at 0.939 ± 0.051. For the same compound, in the assay on MDA-MB-231 [2], the kynurenine production was 0.905 ± 0.15.

`CC1CCC(C(C)C)C(O)C1` (single isomer, unassigned; (-)) [(-)-Menthol] (compound dose: 10 uM): the cell viability in the assay on MDA-MB-231 [1] was 0.899 ± 0.076. Further, in the assay with MDA-MB-231 [2], the kynurenine production came out at 0.988 ± 0.27.

`CC(C)(O)[C@H]1CC[C@@](C)([C@H]2CC[C@]3(C)[C@@H]2[C@H](O)C[C@@H]2[C@@]4(C)CC[C@H](O)C(C)(C)[C@@H]4[C@@H](O[C@@H]4O[C@H](CO)[C@@H](O)[C@H](O)[C@H]4O)C[C@]23C)O1` [Pseudoginsenoside RT5] (compound dose: 10 uM): in the assay on MDA-MB-231 [1], the cell viability stood at 0.987 ± 0.016. Moreover, the kynurenine production with MDA-MB-231 [2] is 0.865 ± 0.21.

With `O=C(/C=C/c1ccc(O)c(O)c1)O[C@H](Cc1ccc(O)c(O)c1)C(=O)O` [Rosmarinic acid] (compound dose: 10 uM), the cell viability in the assay on MDA-MB-231 [1] amounted to 1.11 ± 0.14. The kynurenine production in the assay with MDA-MB-231 [2] amounted to 0.908 ± 0.18.

As for `C[C@H]1[C@H](C)CC[C@]2(C(=O)O[C@@H]3O[C@H](CO[C@@H]4O[C@H](CO)[C@@H](O[C@@H]5O[C@H](C)[C@H](O)[C@@H](O)[C@H]5O)[C@H](O)[C@H]4O)[C@@H](O)[C@H](O)[C@H]3O)CC[C@]3(C)C(=CC[C@@H]4[C@@]5(C)C[C@@H](O)[C@H](O)[C@@](C)(CO)[C@@H]5CC[C@]43C)[C@H]12` [Asiaticoside] (compound dose: 10 uM), the cell viability in the assay with MDA-MB-231 [1] is 0.831 ± 0.1. In addition, the kynurenine production in the assay on MDA-MB-231 [2] is 0.85 ± 0.17.

In the case of `CC(CCC(OC1OC(CO)C(O)C(O)C1OC1OC(CO)C(O)C(O)C1O)C(C)(C)O)C1CCC2(C)C3CC=C4C(CCC(O)C4(C)C)C3(C)C(O)CC12C` (centres undefined) [Mogroside II-A] (compound dose: 10 uM), in the assay on MDA-MB-231 [1], the cell viability worked out at 1.05 ± 0.069. Also, in the assay on MDA-MB-231 [2], the kynurenine production amounted to 0.693 ± 0.08.

Regarding `Cc1coc2c1C(=O)C(=O)c1c-2ccc2c(C)cccc12` [Tanshinone I] (compound dose: 2 uM), the cell viability with MDA-MB-231 [1] is 0.921 ± 0.029. Further, the kynurenine production in the assay on MDA-MB-231 [2] was determined as 0.643 ± 0.14.

Turning to `CC(C)=CCC[C@](C)(O[C@@H]1O[C@H](CO)[C@@H](O)[C@H](O)[C@H]1O)[C@H]1CC[C@]2(C)[C@@H]1[C@H](O)C[C@@H]1[C@@]3(C)CC[C@H](O)C(C)(C)[C@@H]3[C@@H](O[C@@H]3O[C@H](CO)[C@@H](O)[C@H](O)[C@H]3O[C@@H]3OC[C@@H](O)[C@H](O)[C@H]3O)C[C@]12C` [Notoginsenoside R1] (compound dose: 10 uM), the cell viability in the assay with MDA-MB-231 [1] came to 0.909 ± 0.066. Moreover, in the assay on MDA-MB-231 [2], the kynurenine production was 1 ± 0.038.

In the case of `C=C1C=CC(C(C)C)CC1` (stereo not drawn) [β-Phellandrene] (compound dose: 10 uM), the cell viability with MDA-MB-231 [1] stood at 0.99 ± 0.038. In addition, the kynurenine production with MDA-MB-231 [2] was determined as 0.832 ± 0.18.

On to `CC(=O)OC/C=C(\C)CCC=C(C)C` [Geranyl acetate] (compound dose: 10 uM), for which, in the assay with MDA-MB-231 [1], the cell viability was 1.01 ± 0.065. The kynurenine production in the assay with MDA-MB-231 [2] worked out at 0.882 ± 0.039.

In the case of `C[C@@H]1CC[C@]2(C(=O)O)CC[C@]3(C)C(=CCC4[C@@]5(C)CC[C@H](O[C@@H]6OC[C@H](O)[C@H](O)[C@H]6O)C(C)(C)C5CC[C@]43C)[C@@H]2[C@]1(C)O` (some centres undefined) [Ziyuglycoside II] (compound dose: 10 uM), the cell viability in the assay on MDA-MB-231 [1] amounted to 0.934 ± 0.014. In addition, the kynurenine production in the assay on MDA-MB-231 [2] was found to be 0.646 ± 0.0077.

Take `CC1(C)CC[C@]2(C(=O)O)CC[C@]3(C)C(=CC[C@@H]4[C@@]5(C)CC[C@H](O[C@@H]6O[C@H](C(=O)O)[C@@H](O)[C@H](O)[C@H]6O[C@@H]6O[C@H](CO)[C@@H](O)[C@H](O)[C@H]6O)C(C)(C)[C@@H]5CC[C@]43C)[C@@H]2C1` [Zingibroside R1] (compound dose: 10 uM): the cell viability in the assay with MDA-MB-231 [1] was found to be 1.19 ± 0.15. In the assay with MDA-MB-231 [2], the kynurenine production turned out to be 1.06 ± 0.15.

In the case of `CC(=O)OC/C=C(C)/C=C/C=C(C)/C=C/C1=C(C)CCCC1(C)C` [Retinyl acetate] (compound dose: 10 uM), the cell viability with MDA-MB-231 [1] was 0.9487 ± 0.0087. For the same compound, in the assay with MDA-MB-231 [2], the kynurenine production worked out at 0.753 ± 0.084.

Consider `C=C(C)[C@@H]1CCC2=CC(=O)C[C@@H](C)[C@]2(C)C1` [Nootkatone] (compound dose: 10 uM), for which the cell viability in the assay on MDA-MB-231 [1] turned out to be 0.9333 ± 0.0022. For the same compound, the kynurenine production in the assay on MDA-MB-231 [2] came out at 0.932 ± 0.073.

As for `C=C1CC[C@@H]2[C@](C)(CO)[C@H](O)CC[C@@]2(C)[C@@H]1/C=C/C1=CCOC1=O` [14-Deoxy-11,12-didehydroandrographolide] (compound dose: 10 uM), in the assay with MDA-MB-231 [1], the cell viability worked out at 0.857 ± 0.047. In addition, in the assay with MDA-MB-231 [2], the kynurenine production amounted to 0.921 ± 0.095.

As to `C=C(C)[C@@H]1CC[C@]2(CO)CC[C@]3(C)[C@H](CC[C@@H]4[C@@]5(C)CC[C@H](O)C(C)(C)[C@@H]5CC[C@]43C)[C@@H]12` [Betulin] (compound dose: 2 uM), the cell viability in the assay with MDA-MB-231 [1] is 0.842 ± 0.04. In addition, the kynurenine production with MDA-MB-231 [2] was found to be 0.826 ± 0.13.

As for `C[C@H]1O[C@@H](O[C@H]2CC[C@@]3(C)[C@@H](CC[C@]4(C)[C@@H]3C=CC3=C5CC(C)(C)CC[C@]5(CO)[C@H](O)C[C@]34C)[C@]2(C)CO)[C@H](O)[C@@H](O[C@@H]2O[C@H](CO)[C@@H](O)[C@H](O)[C@H]2O)[C@H]1O` [Saikosaponin B2] (compound dose: 10 uM), the cell viability in the assay on MDA-MB-231 [1] is 1.047 ± 0.0068. The kynurenine production with MDA-MB-231 [2] turned out to be 0.739 ± 0.04.
